The text below walks through data of PubChem BioAssay AID2289 (National Center for Advancing Translational Sciences (NCATS), 2010).

The campaign covered roughly 340,000 compounds. About 3,300 (0.97%) were called active. About 9% were inconclusive and are not listed. The call rests on the fitted dose curve; in most records, active means well fitted inhibition curve with a large enough effect; inconclusive means small, poorly fitted or top-dose-only effect, or effect the other way; inactive means flat fitted curve, though single readings scatter. This is one part of the list.
Potency means the concentration at half of the fitted maximal effect.

The assay is described as follows: qHTS Assay for Modulators of miRNAs and/or Inhibitors of miR-21. Further: nearly all actives have a fitted effect of over 55% in size. Conditions: HeLa miR-21-FLuc reporter, luciferase luminescence, 48 h; actives lower the signal. The source says: MLSCN Grant: 1 R21 NS059478-01 Assay Provider: Qihong Huang, The Wistar Institute NCGC Assay Overview: MicroRNAs (miRNAs) are endogenously encoded small (~20-25 nucleotides), nonprotein-coding RNAs that are involved in post-transcriptional repression of target messenger RNAs (mRNAs) (Le and Hannon, 2004). Estimated to be involved in the regulation of 30% of all protein-coding mRNAs (Filipowicz et al., 2008), miRNAs play a significant role in many biological processes including cellular differentiation and tissue development (Ghildiyal and Zamore, 2009).
NCGC Assay Protocol Summary: Reagents: HeLa cells stably expressing firefly luciferase (FLuc) under the control of a CMV promoter (upstream) and a miR-21 binding sequence directly downstream of the gene. These cells endogenously express miR-21. Control compounds used were compound C3 (provided by collaborator), N6-phenyladenosine (MP Biomedicals, 0215379625), and DMSO. Assay Summary: 6uL of HeLa miR-21-FLuc cells in assay buffer (DMEM, Invitrogen #21063-029; 10% FBS, HyClone #SH30071.03) were dispensed at 2000cells/well (3.3 x 10^5 cells/mL) into Greiner solid-white TC-treated 1536-well plates using a Multidrop Combi (Thermo Fisher Scientific). Plates were incubated for one hour at 37 degree Celsius, 95% humidity, 5% CO2. These assay plates were then treated with 23nL of compound or DMSO using a Kalypsys pin tool, which allows for delivery of a 24-point titration of each compound to the assay plate, with a final compound concentration ranging from approximately 40uM to 5pM. Assay plates were then incubated for 48 hours. After incubation, plates were allowed to come to RT for one hour prior to delivery of 3uL of 3X luciferase detection reagent. After a 15 minute incubation to allow for cell lysis, luciferase activity was measured using a ViewLux CCD imager (PerkinElmer), with an average exposure time of 2-12 seconds. Keywords: NIH Roadmap, MLPCN, MLSMR, qHTS, miR-21, microRNA, firefly luciferase, FLuc.
In general terms: In qHTS, concentration-response curves come from the screen itself.
In the case of `Nc1nc2ccc(-c3nc4ccccc4o3)cc2s1`, the Potency was 0.927 µM (active). Next, `Cn1cc([N+](=O)[O-])c(C(=O)Nc2ccc(-c3nc4ccccc4o3)cc2)n1`: 7.36 µM (active).

Regarding `FC(F)(F)c1ccc(NCc2ccccn2)nc1`, the Potency was 13.1 µM (active).

With `Cc1ccc2oc(-c3cccc(NC(=S)NC(=O)c4cccs4)c3)nc2c1`, the Potency was 4.14 µM (active). Next, `C=CCNC(=O)c1cc(-c2ccccc2O)on1`: 16.5 µM (active). Next, `COCCNC(=O)c1ccc2c(c1)ncn2-c1ccc(F)c(F)c1`: 16.5 µM (active); `Fc1ccccc1Nc1nc2c(s1)CCc1ccccc1-2`: 0.464 µM (active). In the case of `COc1ccccc1/C=C/C(=O)N1CCC(c2ccccc2)C1` (centres undefined), the Potency is 2.93 µM (active). Then `COc1cc(OC)cc(C(=O)O/N=C(\N)c2ccccn2)c1`, with 1.65 µM (active); and `CC(Cc1ccccc1)NC(=O)c1cc2ccccc2o1` (centres undefined), with 6.56 µM (active). Turning to `COc1cc(C)ccc1OCCOc1ccccc1Cl`, the Potency was 14.7 µM (active). Then `COc1ccc2nc(NC(=O)c3ccc(Br)s3)sc2c1`, with 1.17 µM (active); and `CCOC(=O)c1ccc(NC(=O)c2oc3ccc4c(c3c2C)C(=O)CC(C)(CC)O4)cc1` (centres undefined), with 0.208 µM (active).

Take `Cc1cc2ncc(-c3ccccc3)nc2cc1C`: the Potency was 0.656 µM (active). For `CCN(CC)CCn1c2ccccc2c2nc3ccc([N+](=O)[O-])cc3cc21`, the Potency is 14.7 µM (active).

As to `O=C(COc1ccccc1F)Nc1ccc2c(c1)OCCO2`, the Potency was 1.17 µM (active). Then `Cc1ccccc1OCC(=O)N1CCCc2ccccc21`, with 14.7 µM (active). Then `Cc1ccc(NC(=O)C2CCCN(c3ncccn3)C2)cc1C` (centres undefined), with 14.7 µM (active).

For `COc1ccc2oc(=O)c(-c3nc4ccccc4o3)cc2c1`, the Potency is 9.27 µM (active). Then `O=C(CSc1nnc2ccc3ccccc3n12)c1ccc(F)cc1`, with 9.27 µM (active); and `Cc1[nH]c2ccccc2c1/C=C/c1nc2ccccc2c(=O)[nH]1`, with 1.31 µM (active); and `CC(=O)OCC(=O)Nc1ccc(N=Nc2ccccc2)cc1`, with 1.31 µM (active). Next, `O=C(NC1CCCCC1)c1cc(-c2ccc(O)cc2)on1`: 2.93 µM (active); `CC(=O)Cn1cnc2sc(-c3ccccc3)cc2c1=O`: 4.14 µM (active); `O=[N+]([O-])c1cc(/C=N\O)ccc1Oc1ccc(F)cc1`: 16.5 µM (active). Next, `O=C(Cn1cnc2ccccc2c1=O)c1ccc(Cl)cc1`: 7.36 µM (active); `COC(=O)c1c(-c2ccncc2)csc1NC(=O)c1ccoc1C`: 1.85 µM (active); `COc1ccc(OCC(=O)Nc2cc(-c3nc4ccccc4s3)ccc2C)cc1`: 4.65 µM (active). In the case of `CC(=O)N1N=C(c2ccc(C)cc2)OC1c1ccc(C(C)C)cc1` (centres undefined), the Potency is 3.29 µM (active). Next, `Cc1ccc(Cn2cnc3nc4c(cc3c2=O)CCCC4)cc1`: 8.26 µM (active). As for `Cc1ccc(O)c(-c2cc(-c3cccc(Br)c3)n[nH]2)c1`, the Potency is 6.56 µM (active).

For `Clc1ccc2oc(-c3ccccc3)cc(=NCCCN3CCOCC3)c2c1`, the Potency is 4.14 µM (active).

Take `COc1ccc2c(c1)CC/C(=C/c1ccco1)C2=O`: the Potency is 1.85 µM (active). As for `O=[N+]([O-])c1ccccc1-c1nc(-c2ccc(Br)o2)no1`, the Potency is 1.47 µM (active). Then `Cc1nc(C)c(-c2ccc(SCc3ccccc3F)nn2)s1`, with 14.7 µM (active); and `Clc1ccccc1CSc1ncn(-c2ccccc2)n1`, with 5.85 µM (active); and `C/C(=N\Nc1ccc([N+](=O)[O-])cc1)c1ccco1`, with 3.69 µM (active). As for `CSc1ccccc1C(=O)Nc1ccc2c(c1)CCC2`, the Potency was 7.36 µM (active). Then `Cc1ccc(/C=C(\C#N)C(=O)Nc2ccc(Br)cc2)o1`, with 0.656 µM (active). With `CCCc1cc(=O)n2[nH]c(-c3ccccc3)cc2n1`, the Potency was 4.14 µM (active). Then `Cc1cccc(C(=O)Nc2sc3c(c2C#N)CCCCC3)c1`, with 0.261 µM (active). With `NC(=O)c1sc2nc(-c3ccco3)ccc2c1N`, the Potency was 14.7 µM (active). Then `COc1cc2c(cc1NC(=O)Cc1ccc(C)cc1)oc1ccccc12`, with 9.27 µM (active). `CCc1c(C)c2ccc(O)c(CN3CCN(c4ccccc4)CC3)c2oc1=O`: the Potency is 6.56 µM (active). Turning to `COc1ccccc1NC(=O)c1ccc2nsnc2c1`, the Potency was 7.36 µM (active). With `C=CCN1N=C(/C=C/c2ccc(C)cc2)CCC1=O`, the Potency is 10.4 µM (active). Then `O=C(O)c1cc(N/N=C/c2ccc(-c3ccc(F)cc3)o2)ccc1Cl`, with 16.5 µM (active); and `O=C(/C=C/c1ccccc1)NCCC1=CCCCC1`, with 5.85 µM (active); and `O=C1C(C=NCCN2CCOCC2)=C(O)c2ccccc21`, with 8.26 µM (active).

On to `CC(=O)Cn1nnc2sc(-c3ccccc3)cc2c1=O`, for which the Potency was 1.85 µM (active).

Take `CCOC(=O)c1sc2nc3c(cc2c1N)COC(C(C)C)C3` (centres undefined): the Potency was 0.0414 µM (active). Turning to `CC(C)c1ccc(/C=N/Nc2ccc(C(=O)O)cc2)cc1`, the Potency is 0.0465 µM (active). For `COc1ccc(-c2c(C)c3ccc(O)cc3oc2=O)cc1`, the Potency was 9.27 µM (active). Regarding `Nc1ccc(C(=O)OCc2nc3ccccc3s2)cc1`, the Potency is 16.5 µM (active).

As for `O=[N+]([O-])c1ccccc1CSc1nc2ccccc2o1`, the Potency is 14.7 µM (active).

For `Cc1ccc(Cl)c(OCC(=O)N2CCc3ccccc3C2)c1`, the Potency was 14.7 µM (active). `COc1ccc(/C=N/N=C2/SCC(=O)N2Cc2ccccc2)cc1`: the Potency is 2.07 µM (active). Next, `O=C(/C=C/c1ccc(-c2ccc(F)cc2)o1)N1CCCC1`: 5.85 µM (active). Then `Cc1cc(C(=O)Nc2cnc3ccccc3c2)ccc1[N+](=O)[O-]`, with 0.736 µM (active); and `CCc1cccc(C)c1NC(=O)Cn1nc(C)n2cccc2c1=O`, with 4.65 µM (active). Next, `O=C(Nc1ccc(-c2nc3ncccc3o2)cc1)c1ccco1`: 1.85 µM (active); `O=C(Nc1ccccc1F)C(=O)Nc1cccc2ccccc12`: 3.29 µM (active).

As to `O=C(CC(Nc1ccc(F)cc1)C(=O)OCC(=O)c1cccs1)c1ccccc1` (centres undefined), the Potency was 3.29 µM (active). Next, `CCc1cc2c(=O)n(-c3ccccc3)cnc2s1`: 13.1 µM (active). Take `COc1cccc(C(=O)/C=C/Nc2ccc(NC(C)=O)cc2)c1`: the Potency was 11.7 µM (active). Then `NNCCc1ccccc1`, with 14.7 µM (active).

In the case of `COC(=O)Nc1nnc(/C=C/c2ccc(OC)cc2)s1`, the Potency was 4.14 µM (active). Then `O=C(Nc1cccnc1)c1cc(-c2cc(Cl)ccc2O)n[nH]1`, with 2.33 µM (active). Next, `O=C(CSc1ccccc1)NC1CCCCCC1`: 14.7 µM (active). Regarding `CCC(C)C(=O)N1CCc2cc(-c3csc(N)n3)ccc21` (centres undefined), the Potency is 1.65 µM (active). Next, `O=c1[nH]n(Cc2ccccc2)c(=O)c2ccccc12`: 13.1 µM (active); `Cc1ccc2nc(NC(=S)NC(=O)c3cccs3)sc2c1`: 0.656 µM (active); `O=C(NC(=S)Nc1nc2ccccc2s1)c1cccs1`: 0.521 µM (active).

Consider `O=S(=O)(c1cc(F)ccc1F)N1CCC2(CC1)OCCO2`, for which the Potency is 5.21 µM (active).

With `COc1cc(OC)c(C(=O)Nc2ccc3ccccc3c2)cc1OC`, the Potency is 2.93 µM (active).

Consider `COc1cc2ccccc2cc1C(=O)NC(=S)Nc1cccc(C(=O)O)c1`, for which the Potency is 14.7 µM (active). Then `COc1ccc(C(=O)c2cc3cccc(OC)c3o2)cc1`, with 3.29 µM (active); and `COc1ccc(NC(=O)c2sc3nc[nH]c(=O)c3c2C)cc1`, with 5.85 µM (active).

Regarding `COc1ccc(NC(=O)c2ccc3nc[nH]c3c2)cc1`, the Potency is 7.36 µM (active). Next, `O=C(Nc1ccc2ccccc2c1)c1cc(F)c(F)cc1Cl`: 0.656 µM (active). Then `COc1cc(OC)c(C(=O)Nc2ccc(N(C)C)cc2)cc1OC`, with 8.26 µM (active); and `COc1cccc2cc(C(=O)N3CCc4ccccc4C3)c(=O)oc12`, with 16.5 µM (active); and `COc1ccc(C(=O)Nc2ccc3cn[nH]c3c2)c(OC)c1`, with 4.65 µM (active). Then `COc1cccc2cc(C(=O)Nc3ccc(C)cc3)c(=O)oc12`, with 0.736 µM (active). Consider `COc1cccc(NC(=O)c2cc3cccc(OC)c3o/c2=N\O)c1`, for which the Potency was 0.414 µM (active). Consider `COc1ccc(-c2cccc(C(=O)Nc3cccc(C(=O)O)c3)c2)cc1`, for which the Potency was 6.56 µM (active).

Take `CCOC(=O)CC(NC(=O)c1cc2cccc(OC)c2oc1=O)c1ccc(OC)cc1` (centres undefined): the Potency is 16.5 µM (active). Next, `COc1cccc(NC(=O)c2cc3ccccc3cc2OC)c1`: 2.33 µM (active).

`COc1ccc(C(c2c(O)ccc3ccccc23)N2CCOCC2)c(OC)c1` (centres undefined): the Potency was 11.7 µM (active). Then `Cc1ccsc1C1NC(=O)c2c(sc3c2CCCC3)N1` (centres undefined), with 5.85 µM (active).

For the compound `CCN(CC)c1ccc(NC(=O)C2CC3CCC2C3)cc1` (centres undefined), the Potency was 10.4 µM (active). Regarding `O=[N+]([O-])c1cc(C(F)(F)F)ccc1NCCOc1ccccc1`, the Potency was 7.36 µM (active).

As for `O=[N+]([O-])c1ccccc1NCCOc1ccccc1`, the Potency is 7.36 µM (active). Then `N#Cc1ccc(C(=O)NC2CCCCCCC2)cc1`, with 5.85 µM (active); and `O=C(NC1CC1)c1ccc(-c2ccccc2)cc1`, with 3.69 µM (active); and `Cc1cccc(C(=O)NC2CCCCCCC2)c1`, with 2.93 µM (active). Next, `O=C(NC1CCCCC1)c1ccc2c(c1)OCCO2`: 2.93 µM (active). Then `N#Cc1nc(COc2ccccc2F)oc1N1CCCCCC1`, with 16.5 µM (active). As to `N#Cc1nc(COc2ccccc2)oc1N1CCCCC1`, the Potency was 13.1 µM (active). Next, `N#Cc1nc(-c2ccccc2Cl)oc1N1CCCCC1`: 16.5 µM (active). Then `COCc1cc(C)nc2sc(C(=O)Nc3cc(C)ccc3F)c(N)c12`, with 7.36 µM (active). Then `O=C(/C=C\c1ccco1)c1ccc(NC(=O)c2ccco2)cc1`, with 13.1 µM (active); and `c1ccc(CN2CCN(c3nc4ccccc4s3)CC2)cc1`, with 1.31 µM (active); and `Cc1cc(O)c(-c2cc(C(=O)Nc3cccnc3)[nH]n2)cc1C`, with 0.414 µM (active).

Turning to `Cc1cc(C(=O)CSc2ccc(F)cc2)cc(C)c1O`, the Potency was 9.27 µM (active).

Regarding `Cc1ccccc1CSc1ccc(-c2ccc3c(c2)OCO3)nn1`, the Potency is 14.7 µM (active).

For the compound `Cc1cccc(Nc2n[nH]c(C)c2[N+](=O)[O-])c1`, the Potency was 0.736 µM (active). For the compound `Cc1ccc(CNC(=O)Nc2ccccc2)c(C)c1`, the Potency was 1.65 µM (active).

Consider `Cc1cc(C)n2cc(COc3ccc4ccccc4c3)nc2n1`, for which the Potency is 1.17 µM (active).
